Compounds with a hit are over-represented: about 19% of the library has one in this group of screens.
HT1080 IDH1KD tx: HT-1080 IDH1 knockdown cell toxicity (counter line); Potency, µM (doses to about 46.1 µM), without a hit: at the top dose activity, negative = toxicity, actives largely listed as cytotoxic; 2% of 360,000 active; AID 686971; HT-1080 IDH1 knockdown viability, ATP luminescence, 48 h;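 further: potency means the concentration at half of the fitted maximal effect; 0% = DMSO wells and -100% = cell-free medium wells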
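Luminescent ATP read-out (CellTiter-Glo, 10 min at room temperature) after 48 h compound exposure at 37 °C gave viability of IDH1-knockdown HT-1080 cells. Activity was normalised to DMSO and cell-free wells, then fitted as concentration-response curves.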
ELG1 repair inh: ELG1-dependent DNA repair inhibition; Potency, µM (highest dose often 46.1 µM), inactives show at the highest dose activity change, negative = inhibition, usual class: inhibitors; 2.3% of 330,000 active; HEK293T ELG1-luciferase reporter, luminescence, 16 h; DNA damage induced by 5-fluorouridine; further: potency means the concentration at half of the fitted maximal effect; nearly all actives have a fitted effect of over 55% in size
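Cells (2,000 per well) received 5-fluorouridine plus test compound or DMSO and were incubated 16 hr at 37 °C, 5% CO2. Luciferase activity was read by luminescence 30 min after ONE-Glo addition; signal suppression marked inhibition of damage-induced ELG1 function.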
TDP1 cell noCPT: qHTS for Inhibitors of human tyrosyl-DNA phosphodiesterase 1 (TDP1): qHTS in cells in absence of CPT; DT40 Tdp1-/- hTDP1 cells, no CPT, ATP luminescence, 48 h; Potency, µM (top dose mostly 46.2 µM), without a hit: at the top dose activity change, negative = growth inhibition, actives largely listed as inhibitors; 15% of 420,000 active; AID 686978, 2013; further: potency means the concentration at half of the fitted maximal effect; nearly all actives have a fitted effect of over 55% in size
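A cellular qHTS used chicken DT40 cells lacking endogenous Tdp1 but carrying stably transfected human TDP1. Compounds were applied without camptothecin, and cell growth kinetics were judged by ATP-dependent luminescence after ≥48 hr.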
IL-1B inflam inh: blocks inflammasome-driven IL-1 beta release; THP-1 LPS/ATP IL-1B secretion, AlphaLISA, 16 h; active compounds read low; activity change, % at 57.5 µM; 4.7% of 360,000 active; in the data active means activity change below about -50%; inconclusive means mostly about -30% to -49%
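Secreted IL-1B measured by AlphaLISA bead assay after 16 h compound exposure of THP-1 cells; compounds (final up to 57.5 uM) added 1 h before LPS (250 ng/mL) and ATP (1.25 mM) stimulation; lower signal means less secretion.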
HT1080NT lethal: kills 2HG-producing HT-1080-NT fibrosarcoma cells | HT-1080-NT fibrosarcoma viability, CellTiter-Glo ATP luminescence, 48 h | Potency, µM (series often up to 46.1 µM), without a hit: at the highest dose activity, negative = less viability, most hits filed as cytotoxic | 1.6% of 360,000 active;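 further: NT is the 2HG producing partner of a matched IDH1 knockdown line; potency means the concentration at half of the fitted maximal effect; 0% = DMSO-treated cells and -100% = media-only wells without cells; nearly all actives have a fitted effect of over 55% in size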
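Compounds were tested in concentration-response format on HT-1080-NT cells for 48 hours at 37 degrees C. Cell viability came from CellTiter-Glo luminescence; curves were classified by r2, response magnitude and activity.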
TDP1 cell CPT: DT40-hTDP1 cell growth loss with CPT | Potency, µM (doses to about 46.2 µM), for the others: at the top dose activity change, negative = growth inhibition, hits mostly inhibitors | 12% of 420,000 active | chicken DT40 Tdp1-/-;hTDP1 cells + 20 nM CPT, ATP luminescence, 48 h | AID 686979; further: potency means the concentration at half of the fitted maximal effect; nearly all actives have a fitted effect of over 55% in size
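Chicken DT40 Tdp1-/- cells stably complemented with human TDP1 were seeded at 400 cells/well in medium containing 20 nM camptothecin, exposed to pin-transferred compounds, and grown at 37 °C for at least 48 hr. Viability was read as ATP luminescence.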
The depositor's hits bear a star; ? = inconclusive; nt = not tested or not shown; ! = not confirmed by another sample; [ ] = dose if it differs, or a comment. Unless noted, the call rests on the fitted dose curve; in most records, active means well fitted curve in the direction sought with a large enough effect; inconclusive means small, poorly fitted or top-dose-only effect, or another doubt; inactive means no such curve, though single readings can be large; an effect the other way counts as inactive or inconclusive. Unless noted, on the % scale 0 is the no-effect control and ±100 the full control effect.

SMILES	HT1080 IDH1KD tx	ELG1 repair inh	TDP1 cell noCPT	IL-1B inflam inh	HT1080NT lethal	TDP1 cell CPT
COc1ccccc1CNC(=O)CN(Cc1ccc(Cl)cc1)S(C)(=O)=O	-1.7%	-5.2%	?	-0.7	-13.1%	-19.1%
O=C(c1cc(COc2ccc(F)cc2Cl)on1)N1CCN(c2cnccn2)CC1	8.3%	-5.5%	?	-27.7	12.7%	?
N#Cc1c(SCc2ccccc2)nc(N2CCOCC2)c2c1CCCC2	-5.8%	?	-28.9%	23.9	7.5%	4.6%
C(=C\c1ccccn1)/c1ccccn1	21.1%	?	-15.8%	-6.0	?	3.8%
CC1CCCCN1CCCNC(=O)c1ccc2nc(N3CCCCC3)sc2c1 (stereo unspecified)	-9.8%	?	?	0.2	4.1%	?
CC(C)CC(=O)Nc1ccc([N+](=O)[O-])cc1Cl	-1.6%	-6.2%	3.5%	-10.5	-1.4%	2.7%
CC1(C(=O)OCC(=O)NCCNC(=O)COC(=O)C2(C)CC2(Cl)Cl)CC1(Cl)Cl (stereo unspecified)	-6.5%	15.5%	16.4µM*	4.2	-2.0%	?
CCCCC(=O)NC(=S)Nc1cccc(NC(=O)c2ccccc2)c1	?	?	23.1µM*	?	-8.0%	?
C/C=C(\C)C(=O)NCCN1C2=NC[C@H](C(C)C)N2C[C@@H]1Cc1ccc(OC)cc1	-3.5%	4.6%	-23.6%	-4.2	0.0%	?
O=C(Cn1cc(C(=O)c2ccco2)c2ccccc21)Nc1ccccc1	-27.3%	-9.3%	11.6µM*	-11.0	-9.2%	10.3µM*
COCCCNC(=O)c1cc(Cc2ccccc2)sc1N	7.3%	nt	?	23.8	-0.9%	?
Fc1ccccc1NC(=S)Nc1ccc(Br)cc1	1.2%	-5.6%	23.1µM*	-58.3*	-3.9%	14.6µM*
CC(=O)Nc1ccc2c(c1)CCCN2C(=O)c1ccccc1	-0.9%	0.3%	-22.2%	11.5	1.0%	-4.1%
CN(C)CCNC(=O)C1(C)Cc2c(-c3cccc(C(F)(F)F)c3)ccnc2O1 (stereo unspecified)	?	nt	6.51µM*	0.0	?	-73.2%
O=C(O)CC1(CC(=O)Nc2cc3ccccc3cn2)CCCCC1	11.7%	5.6%	-18.7%	nt	10.7%	4.4%
CSc1ccc(CCNC(=O)Cn2ncc3c(=O)oc4ccc(C)cc4c32)cc1	nt	nt	-9.7%	nt	nt	7.8%
CN1CCN(/N=C/c2ccc(OCc3ccccc3)cc2)CC1	-5.1%	?	?	-13.0	0.7%	?
Cc1ccc(S(=O)(=O)N2CC3(O)CN(C(=O)OC(C)C)N(C(=O)OC(C)C)CC3(OC(=O)NC3CC3)C2)cc1 (stereo unspecified)	17.8%	nt	?	-21.0	13.4%	?
COc1ccc(OC)c(NS(=O)(=O)c2c(C)nc3sccn3c2=O)c1	2.2%	-7.0%	?	12.6	-4.5%	-5.6%
CC(C)C[C@@H](CO)N(Cc1ccccc1)S(=O)(=O)N(Cc1ccccc1)[C@@H](CO)CC(C)C	?	?	18.4µM*	-63.4*	?	16.4µM*!
COc1ccc(S(=O)(=O)NC2CCCCC2)cc1-n1cnnn1	-2.2%	-8.6%	20.6µM*	30.2	-2.1%	-12.1%
CCOc1cccc(C2c3c(oc4ccc(F)cc4c3=O)C(=O)N2CCc2ccc(OC)cc2)c1 (stereo unspecified)	nt	nt	?	nt	nt	5.17µM*
CCN1C(=NCCc2ccccn2)N[C@@H](c2cccc(C(F)(F)F)c2)C(C(=O)OC)=C1C	1.2%	9.9%	16.4µM*	?	-10.0%	11.2µM*
CC(=O)Nc1ccc(OC(C)=O)cc1	nt	nt	-1.5%	nt	nt	-3.8%
CCN(CC)CCOC(=O)c1ccc(NC(=O)Cn2ncc3c([nH]c4ccc(C)cc43)c2=O)cc1	nt	nt	3.26µM*	nt	nt	4.11µM*
SMILES	HT1080 IDH1KD tx	ELG1 repair inh	TDP1 cell noCPT	IL-1B inflam inh	HT1080NT lethal	TDP1 cell CPT
COc1cccc(-c2cc(C(F)(F)F)n3nc(N)nc3n2)c1	2.0%	-0.8%	?	-3.2	0.5%	-21.5%
Cc1ccc(OC(=O)CN2C(=O)c3ccccc3C2=O)cc1C	1.1%	-8.2%	30.9%	37.7	4.9%	24.0%
COc1ccc(-c2ccc(CN3C(C(C)C)C(=O)N(Cc4cn(CC5CCCCC5)nn4)CCS3(=O)=O)cc2)cc1 (stereo unspecified)	-26.7%	nt	16.4µM*	-6.3	-18.7%	14.6µM*
O=S1(=O)C=C(SCc2cccc(Cl)c2)Nc2ccccc21	12.1%	-5.3%	-27.1%	-50.6*	0.3%	?
COc1cc(/C=N/N=C(N)N)ccc1OCc1ccc(Cl)cc1	?	?	5.8µM*	-94.1*	?	6.51µM*
Cc1ccc(S(=O)(=O)NCCC(=O)Nc2nccs2)cc1	-27.3%	0.0%	-14.3%	-64.3*	-5.2%	12.8%
CC(=O)Nc1cc(-c2ccc(C(=O)NC3CC3)cc2)cn2c(-c3cccc(C(C)=O)c3)cnc12	?	nt	23.1µM*	-19.2	14.6µM*	?
CCCOc1cccc(-c2cc(C(=O)NN)c3ccccc3n2)c1	?	-20.0%	10.3µM*	64.7	-1.5%	9.2µM*
CC(Oc1ccc(-c2ccccc2)c(F)c1)c1ccn(S(=O)(=O)c2ccc(Cl)cc2)n1 (stereo unspecified)	-4.4%	4.2%	?	-1.3	-9.4%	14.6µM*
CCOC(=O)N1CCN(C(=O)COc2cccc3c2CCN(CC)C3=O)CC1	11.6%	-1.5%	-9.9%	6.1	-3.4%	-7.1%
O=C1c2ccccc2C(=O)N1CCc1nc(-c2ccc(Cl)cc2)no1	5.0%	0.0%	2.9%	-7.6	4.4%	-6.7%
CN(C)S(=O)(=O)c1ccc(Cl)c(NC(=O)CN2CCN(c3ccccn3)CC2)c1	17.9%	-5.3%	23.1µM*	28.3	13.7%	?
Cc1cc(=O)oc2c(C)c(OC(C)C(=O)Nc3ccc(N4CCC(C)CC4)cc3)ccc12 (stereo unspecified)	-2.2%	-2.1%	-23.6%	17.5	-3.4%	-29.0%
COCCCn1cc(CN2CC(N3CCSCC3)CS2(=O)=O)nn1 (stereo unspecified)	16.5%	nt	-0.2%	0.0	-2.5%	-1.2%
C=CCNC(=S)N1CCC2CC1c1c(Cl)cccc12 (stereo unspecified)	-2.3%	nt	25.9µM*	15.8	-14.7%	?
CCn1c(SCC(=O)NC2CCCCC2)nnc1-c1cc2cccc(OC)c2o1	2.1%	?	23.1µM*	-25.7	-9.9%	?
Cc1ccc(Nc2sc(C(=O)c3ccccc3)c(N)c2C(=O)Nc2ccc(Cl)cc2)cc1	nt	nt	18.4µM*	nt	nt	?
COc1ccc(CCNc2nc3ccccc3c3nc(-c4cccc(C)c4)nn23)cc1OC	nt	nt	7.31µM*	nt	nt	?
CCOc1ccc(NC(=O)COC(=O)c2ncc(Cl)c(Cl)c2Cl)cc1	-2.7%	1.4%	2.2%	6.7	3.1%	-2.5%

Source: PubChem
